Screening data: PubChem BioAssay, National Center for Advancing Translational Sciences (NCATS)
Vaccinia mCherry: vaccinia inhibition (mCherry reporter). Vaccinia virus mCherry reporter infection, fluorescence. Potency, µM (top dose mostly 36.5 µM), inactives show top-dose activity change, negative = inhibition, hits mostly inhibitors. 0.63% of 310,000 active; calls by dose curve; tested in A549 cells; also: potency is read from the fitted curve at half-maximal effect; % is scaled to controls: 0 for no effect and ±100 for the full control effect; nearly all actives have a fitted effect of over 35% in size
Vaccinia Venus: vaccinia inhibition (Venus reporter). Vaccinia virus Venus reporter expression, fluorescence. 0.46% of 330,000 active. AID 720580. Potency, µM (titrated, usually from 36.5 µM), inactives show at the top dose activity change, negative = inhibition, usual class: inhibitors; calls by dose curve; tested in A549 cells; also: potency is read from the fitted curve at half-maximal effect; % is scaled to controls: 0 for no effect and ±100 for the full control effect; nearly all actives have a fitted effect of over 30% in size
Cycloheximide cs: affects cycloheximide protein synthesis inhibition readout, counter-screen. cell reporter, cycloheximide protein synthesis inhibition counterscreen. max response, %. 12% of 300,000 active; in the data active = max response mostly above about 13%, no sharp cut-off; inactive = mostly below about 14%; also: read at 38.3 µM for the half of the compounds with a filed dose; 0% is about no effect
Shiga toxin inh: inhibitors of Shiga toxin in Vero cells; 9.2% of 290,000 active; Vero cells, Shiga toxin protein synthesis inhibition reporter; AID 2315; inhibition, % at 38.7 µM; in the data active = inhibition mostly above about 28%, no sharp cut-off; inactive = mostly below about 43%; also: 0% is about no effect
Lassa entry inh: blocks Lassa virus binding to or entry into cells. Lassa virus pseudotype entry inhibition, cell reporter. Potency, µM (doses to about 37.9 µM), without a hit: at the highest dose activity change, negative = inhibition, hits mostly inhibitors. 1.2% of 300,000 active; calls by dose curve; tested in HEK293 cells; also: potency is read from the fitted curve at half-maximal effect; % is scaled to controls: 0 for no effect and ±100 for the full control effect; nearly all actives have a fitted effect of over 50% in size
MARV entry inh: Marburg virus entry inhibition; Marburg virus pseudotyped entry inhibition, cell reporter; 1.8% of 300,000 active; Potency, µM (top dose mostly 37.8 µM), for the others: at the top dose activity change, negative = inhibition, usual class: inhibitors; calls by dose curve; tested in HEK293 cells; also: potency is read from the fitted curve at half-maximal effect; % is scaled to controls: 0 for no effect and ±100 for the full control effect
* marks the source's active call; other numbers are inactive results; i = inactive; ? = inconclusive; . = not tested or not shown; + = active, no number; ! = a repeat was not active; [ ] = dose if it differs, or a comment. This excerpt belongs to a sample that is enriched for hits.

SMILES | Vaccinia mCherry | Vaccinia Venus | Cycloheximide cs | Shiga toxin inh | Lassa entry inh | MARV entry inh
Cn1cccc1/C=C1\SC(=Nc2ccc(O)cc2)NC1=O | . | . | 44.3* | 36.9* | . | .
Cc1ccc(OCC(=O)O)c(-n2nc3ccccc3n2)c1 | . | -5.7% | 1.3 | -14.8 | 8.0% | 4.0%
Cc1[nH]c2ccccc2c1/C=N/Nc1ccc(F)cc1F | . | . | 31.3* | 30.0* | 7.0% | 25.9%
CN(C)CCCN(C(=O)c1ccc(S(=O)(=O)N2CCCCCC2)cc1)c1nc2ccc(F)cc2s1 | -22.6% | -25.2% | 8.7 | -11.9 | ? | ?
COC(=O)CN1C(=O)C(C)(C)c2cc(S(=O)(=O)NCc3ccc(Cl)cc3)ccc21 | -11.0% | -3.8% | . | . | 9.8%[46.1 µM] | .
CSc1ccccc1NC(=O)c1ccc(C)o1 | . | . | 19.8* | 50.6* | ? | 19.3%
CC1CCN(c2nc(N(C)c3ccccc3)nc(N)c2[N+](=O)[O-])CC1 | i | 1.2% | 11.1* | 27.0 | 14.5% | -2.1%[14.2 µM]
Cc1sc2ncnc(SC(C)C(=O)N3c4ccccc4Sc4ccccc43)c2c1C (configuration not stated) | -25.1% | -8.1% | -1.7 | 12.7 | ? | 11.2µM*
Nc1ccc(O)c(-c2nc3ccccc3s2)c1 | -10.8% | 2.9% | 47.4* | 44.9* | ? | 22.9%
O=C(Nc1cccc(O)c1)c1ccc(C(F)(F)F)cc1 | -36.4% | -1.1% | 30.5* | 68.6* | ? | ?
COc1ccc(Cn2c(CO)cnc2SCC(=O)NCc2ccco2)cc1 | 11.7% | -2.5% | . | . | 0.6%[46.1 µM] | .
CCc1ncc(/C=C2\C(=O)Nc3ccccc32)[nH]1 | -25.4% | ? | 26.3* | 28.7 | -5.2%[46.1 µM] | ?
CC(=O)c1c(C)[nH]c(C(=O)OCC(=O)N(Cc2ccccc2)C(C)(C)C)c1C | -8.2% | -7.3% | . | . | -28.3% | ?
Cc1ccc(CNC(=O)C(CC(C)C)N2Cc3ccccc3C2=O)cc1 (configuration not stated) | i | -8.2% | . | . | 12.1%[46.1 µM] | .
Cc1cccc(C(=O)Nc2ccc3ccccc3c2)c1 | . | . | 52.4* | 91.6* | . | .
CCc1ccccc1NC(=O)c1ccc2c(c1)N(Cc1cccc(Cl)c1)C(=O)c1ccccc1S2(=O)=O | -4.4% | 6.0% | . | . | -5.2%[46.1 µM] | ?
O=C(O[C@H]1[C@H](Cc2ccccc2)NS(=O)(=O)[C@H]2C[C@@H]3C=C[C@]12O3)c1ccccc1Br | -13.1% | -5.8% | . | . | . | .
O=C(Nc1ccccc1)Nc1cccc2nsnc12 | -1.8% | -19.5% | 34.4* | 85.7 | ? | ?
CCc1nc(NC(=O)NS(=O)(=O)c2ccccc2C(=O)OC)nc(OC)n1 | . | . | 0.9 | -5.0 | . | .
COc1ccc(NC(=O)Cn2c(=O)n(-c3cc(C)cc(C)c3)c(=O)c3oc4ccccc4c32)cc1OC | -4.4% | -16.3% | . | . | -2.8%[46.1 µM] | .
COc1ccc(SC[C@H](CC(C)C)N2CCN(CCc3ccccc3)CCC2=O)cc1 | ? | -18.0% | 12.7* | 43.9* | . | .
CCC(C)(C)C1CCC2(CC1)NC(=S)N(c1ccccc1)N2 (configuration not stated) | . | . | 34.8* | 97.5* | . | .
O=C(Nc1ccc2c(c1)C(=O)N(c1ccccc1)C2=O)C1CCCO1 (configuration not stated) | . | . | 31.9* | 32.8* | ? | 13.6%
COc1ccc(C(=O)NCc2nnc(SC)n2-c2ccccc2C)c(OC)c1OC | -9.0% | 10.3% | . | . | . | .
Cc1ccc(C(=O)Nc2ccc(C(=O)N3CCCCC3)cc2)o1 | . | . | 26.4* | 52.1* | . | .
SMILES | Vaccinia mCherry | Vaccinia Venus | Cycloheximide cs | Shiga toxin inh | Lassa entry inh | MARV entry inh
COc1cc(OC)cc(C(=O)Nc2ccc(S(=O)(=O)Nc3cnc4ccccc4n3)cc2)c1 | -13.1% | -9.1% | . | . | -1.7% | -4.5%
COc1cc(CNc2nc3c(C)cc(C)cc3s2)ccc1O | -27.4% | -15.4% | 24.9* | 47.8* | ? | ?
CCc1ccc(-c2nc(SCC(=O)NCCOC)c(-c3ccc(C)cc3)[nH]2)cc1 | -23.6% | -18.7% | . | . | 2.1%[46.1 µM] | 3.8%[46.1 µM]
Cc1ccc(C2=Nc3ccccc3N=C(c3ccc([N+](=O)[O-])cc3)C2)c(O)c1 | i | -7.5% | 25.7* | 166.2* | 0.9% | -12.6%
O=C(CCCc1ccccc1)Nc1ccc(S(=O)(=O)N2CCOCC2)cc1 | -9.8% | -8.4% | 7.6 | 1.2 | -16.3% | -8.0%[46.1 µM]
Fc1ccc(NC2=NCCS2)cc1Cl | -12.1% | -3.1% | -0.3 | 5.6 | 14.3% | 17.1%
COc1cc(C=O)ccc1OCCOCCOc1ccccc1Cl | -14.0% | -10.6% | 7.4 | 14.9 | 11.7% | 27.1%
CCc1nccn1CCC(=O)N1CCCC(N2CCN(c3cccc(Cl)c3)CC2)C1 (configuration not stated) | . | . | 31.1* | 49.0* | . | .
Cc1ccc(OCCCCCCN2CCNCC2)cc1 | -14.9% | -18.4% | . | . | 5.2% | 14.1µM*
Cc1[nH]c2ccccc2c1/C=N/Nc1ccccn1 | . | . | 15.2 | 49.1 | . | .
COc1ccccc1CNC(=O)c1c2c(nc3ccccc13)C(=O)N(C1CCCCC1)C2 | -14.7% | -2.2% | . | . | 11.1%[46.1 µM] | .
Cc1c(OCC(F)(F)F)ccnc1CS(=O)c1nc2ccccc2[nH]1 (configuration not stated) | -25.1% | -23.4% | 26.6* | 116.0*! | ? | ?
O=C(CC(SCCO)c1ccc2c(c1)OCO2)c1ccco1 (configuration not stated) | -9.4% | 0.3% | 47.5* | 123.2* | 5.9% | 0.8%
Cn1ncc(Cl)c1C(=O)Nc1cccnc1 | -10.6% | 7.8% | -4.0 | -3.8 | -0.1% | -0.5%
COc1ccc(CN2CCOc3ccc(CN4CCCCC4CO)cc3C2)c(OC)c1 (configuration not stated) | -5.3% | -2.7% | . | . | . | .
CCn1c(SCC(=O)c2ccc(F)cc2)nnc1-c1ccoc1C | -12.8% | -7.6% | 30.3* | 39.6 | 16.9% | 11.0%
CS(=O)(=O)Nc1ccc(OCc2ccccc2)cc1 | . | . | 18.6* | 55.0 | -0.6% | 17.5%
O=C1CSC(c2cccnc2)N1CCc1ccccn1 (configuration not stated) | . | . | 5.7 | 13.8 | . | .
COc1ccc(NC(=O)c2oc3ccccc3c2NC(=O)c2cc3ccccc3o2)c(OC)c1 | 2.6% | -1.8% | . | . | 15.1%[46.1 µM] | -0.7%[46.1 µM]
Cc1ccc(NC(=S)N/N=C2/CCCCc3ccccc32)cc1 | ? | -22.8%[7.34 µM] | 16.7* | 23.2 | . | .
O=C1c2ccccc2C(=O)N1CC(O)COc1ccc(Br)cc1 (configuration not stated) | i | -14.3% | 12.7* | 89.8 | 4.9%[46.1 µM] | 20.2%[46.1 µM]
O=C(NCCc1ccccc1)c1ccc2c(c1)OCO2 | -10.0% | -12.9% | -0.7 | -2.8 | 1.12µM* | 1.26µM*
CNC[C@H](Cc1ccccc1)NC[C@@H](Cc1cccc2ccccc12)NCCc1ccc(C)cc1 | ? | 14.1µM* | -7.9 | -15.8 | . | .
C/C(=N\NC(=O)C1(C)CC1(Br)Br)c1ccc(NC(=O)C2CCC2)cc1 (configuration not stated) | i | ? | -2.3 | -2.4 | ? | -9.9%
CC(=O)Nc1ccc2c(c1)C(=O)N(c1ccc(C)cc1)C2=O | -10.1% | -10.1% | 51.3* | + | 3.2% | 9.1%
CC(=O)N1CC[C@@H]2CC(=O)CC[C@@H]21 | . | . | 0.9 | i | . | .
COc1ccc(-c2nc(CSc3nnc(C)n4c3cc3oc(C)cc34)c(C)o2)cc1OC | -19.0% | ? | . | . | 22.9%[46.1 µM] | .
CCOc1ccc(/C(O)=C2/C(=O)C(=O)N(CCCn3ccnc3)C2c2cccs2)cc1Cl (configuration not stated) | . | . | 46.7* | 63.1* | 27.8% | 5.4%
